# Data reported in PubChem BioAssay (EPA / NIEHS).
# Calls of active or inactive are those of the source. Rule for the calls: active = hit-call score of the fitted dose curve at least 0.9, where 1 is the maximum; inactive = score below 0.9.
# Columns and labels:
# [1] = APR_HepG2_P-H2AX_72hr: Apredica 72-hour HepG2 Assay for H2AX Phosphorylation (AID 2282916); conditions: imaging, actives raise or lower the signal;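 note: phospho-histone H2A.x immunostain intensity per cell marking DNA damage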
# Method in brief: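 Phospho-histone H2A.x immunofluorescence, multiplexed with Hoechst and c-Jun, quantified by high-content imaging. Compounds applied to HepG2 for 72 h across ten concentrations (0.39–200 uM, 0.5% DMSO), in duplicate; DMSO baseline.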
# [2] = APR_HepG2_MitoMembPot_72hr: Apredica 72-hour HepG2 Assay for Mitochondrial Membrane Potential (AID 2282917); conditions: imaging, actives raise or lower the signal
# Method in brief: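 HepG2 cells dosed 72 hr with compound at 0.39–200 uM in duplicate, 0.5% v/v DMSO final. Mitochondria stained with 250 nM MitoTracker Red CMXRos for 30 min before formaldehyde fixation, imaged by high-content fluorescence; bidirectional fit versus DMSO.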
# [3] = APR_HepG2_MitoticArrest_72hr: Apredica 72-hour HepG2 Assay for Mitotic Arrest (AID 2282918); conditions: high-content imaging, actives raise or lower the signal
# Method in brief: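 HepG2, 72 hr exposure, 0.39–200 uM in duplicate, 0.5% v/v DMSO final. Formaldehyde-fixed, Triton-permeabilized, anti-phospho-histone H3/FITC plus Hoechst. ArrayScan imaging at 20x; curves fit bidirectionally against DMSO baseline.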
# [4] = APR_HepG2_MicrotubuleCSK_72hr: Apredica 72-hour HepG2 Assay for Microtubule CSK Stabilty (AID 2282919); conditions: HepG2 microtubule cytoskeleton, high-content imaging, actives raise or lower the signal
# Method in brief: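 HepG2, 72 hr cmpd exposure, 0.39–200 uM (10 pts, duplicate), 0.5% DMSO. 3.7% formaldehyde fix, 0.5% Triton perm, anti-alpha-tubulin/Cy5 plus Hoechst. HCS fluorescence intensity; bidirectional fit vs DMSO baseline; taxol as positive control.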
# [5] = APR_HepG2_P-H2AX_24hr: Apredica 24-hour HepG2 Assay for H2AX Phosphorylation (AID 2282920); conditions: high-content imaging, actives raise or lower the signal
# Method in brief: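 HCS fluorescence imaging of phospho-H2A.x immunostain (with Hoechst 33342 nuclear counterstain) in HepG2 after 24 hr compound exposure; 10 concentrations, 0.39–200 uM, duplicate wells, 0.5% v/v DMSO. Gain or loss of signal fitted relative to DMSO baseline.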
# [6] = APR_HepG2_StressKinase_72hr: Apredica 72-hour HepG2 Assay for Stress Kinase (AID 2282921); conditions: HepG2 stress kinase (phospho-c-Jun) imaging, actives raise or lower the signal
# Method in brief: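 Stress kinase signal is phospho-c-Jun immunofluorescence (1:500 primary, Cy3 secondary) in fixed, permeabilized human HepG2 cells imaged at 20x. Exposure lasted 72 hr over ten concentrations from 0.39 to 200 uM, 0.5% DMSO, in duplicate. Bidirectional fit versus DMSO.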
# [7] = APR_HepG2_StressKinase_24hr: Apredica 24-hour HepG2 Assay for Stress Kinase (AID 2282922); conditions: HepG2 stress kinase (phospho-c-Jun) imaging, actives raise or lower the signal
# Method in brief: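 Read-out: phospho-c-Jun immunofluorescence (Cy3 secondary) quantified by high-content imaging at 20x, nuclei defined by Hoechst 33342. Human HepG2 liver cells dosed 24 hr, 0.39–200 uM, DMSO 0.5% v/v; gain or loss of signal fitted relative to DMSO.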
# [8] = APR_HepG2_p53Act_72hr: Apredica 72-hour HepG2 Assay for p53 Activation (AID 2282923); conditions: high-content imaging, actives raise or lower the signal;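 note: average cellular p53 protein immunofluorescence intensity in HepG2 cells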
# Method in brief: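 After 72 h with compound (ten points, 0.39 to 200 uM, final DMSO 0.5% v/v), fixed HepG2 cells were labelled with sheep anti-p53 and Hoechst 33342 and imaged; gain or loss versus DMSO scored.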
# [9] = APR_HepG2_MitoMass_72hr: Apredica 72-hour HepG2 Assay for Mitochondrial Mass (AID 2282924); conditions: high-content imaging, actives raise or lower the signal;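 note: MitoTracker Red CMXRos stain intensity per cell imaged as mitochondrial mass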
# Method in brief: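 Read-out: MitoTracker Red fluorescence intensity from automated imaging (20x, six fields per well) in human HepG2 liver cells. Dosing ran 72 hr, 0.39–200 uM, 0.5% DMSO; bidirectional curve fitting versus DMSO baseline.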
# [10] = APR_HepG2_NuclearSize_72hr: Apredica 72-hour HepG2 Assay for Nuclear Size (AID 2282925); conditions: high-content imaging, actives raise or lower the signal
# Method in brief: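 Read-out: nuclear diameter from Hoechst 33342 images (ArrayScan, 20x, six fields/well), via cell-cycle image analysis. HepG2 were dosed 0.39–200 uM for 72 hr in 0.5% DMSO. Bidirectional fit relative to DMSO.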
SMILES,outcome [1],outcome [2],outcome [3],outcome [4],outcome [5],outcome [6],outcome [7],outcome [8],outcome [9],outcome [10],AC50 [9],AC50 [1],AC50 [2],AC50 [3],AC50 [5],AC50 [10],AC50 [4],AC50 [6],AC50 [8]
O=C1O[C@H]([C@H](O)CO)C(O)=C1O,inactive,inactive,inactive,inactive,inactive,inactive,inactive,inactive,inactive,inactive,–,–,–,–,–,–,–,–,–
CC1(C)C(=O)NC(=O)N1CO,inactive,inactive,inactive,inactive,inactive,inactive,inactive,inactive,–,inactive,100 µM (active),–,–,–,–,–,–,–,–
CO[C@@H]1COCC[C@@H]1N[C@@H]1CC[C@@](C(=O)N2CCc3ncc(C(F)(F)F)cc3C2)(C(C)C)C1,inactive,inactive,inactive,inactive,inactive,inactive,inactive,inactive,inactive,inactive,–,–,–,–,–,–,–,–,–
CS(=O)(=O)c1ccc([C@@H](C[C@H]2CCC(=O)C2)C(=O)Nc2cnccn2)cc1Cl,inactive,inactive,inactive,inactive,inactive,inactive,inactive,inactive,–,inactive,43.7 µM (active),–,–,–,–,–,–,–,–
COc1ccc(C(=O)Nc2nc3ccccc3c(NCc3ccccc3)c2C#N)cc1,–,–,–,inactive,–,inactive,inactive,inactive,–,–,5.59 µM (active),47.8 µM (active),1.45 µM (active),108 µM (active),106 µM (active),113 µM (active),–,–,–
O=[Si]=O,inactive,inactive,inactive,inactive,inactive,inactive,inactive,inactive,inactive,inactive,–,–,–,–,–,–,–,–,–
CN(C)C(=O)NC1(c2ccccc2)CCN(CC[C@@]2(c3ccc(F)c(F)c3)CN(C(=O)c3ccccc3)CCO2)CC1,–,inactive,–,–,inactive,–,inactive,–,inactive,inactive,–,91.8 µM (active),–,86 µM (active),–,–,82.9 µM (active),104 µM (active),97.7 µM (active)
CCOCCOCCO,inactive,inactive,inactive,inactive,inactive,inactive,inactive,inactive,inactive,inactive,–,–,–,–,–,–,–,–,–
CN(C)C(=O)NC1(c2ccccc2)CCN(CCC[C@]2(c3ccc(Cl)c(Cl)c3)CCCN(C(=O)c3ccccc3)C2)CC1,–,–,–,inactive,–,–,inactive,–,inactive,inactive,–,15.1 µM (active),25.4 µM (active),9.82 µM (active),22.5 µM (active),–,–,25 µM (active),10.3 µM (active)
O=C(O)CC(O)(CC(=O)O)C(=O)O,inactive,inactive,inactive,inactive,inactive,inactive,inactive,inactive,inactive,inactive,–,–,–,–,–,–,–,–,–
O=C1c2c(O)cccc2Cc2cccc(O)c21,inactive,–,inactive,inactive,inactive,inactive,inactive,inactive,inactive,inactive,–,–,19.3 µM (active),–,–,–,–,–,–
CCCCC(CC)CO (stereo not given),inactive,inactive,inactive,inactive,inactive,inactive,inactive,inactive,inactive,inactive,–,–,–,–,–,–,–,–,–
CC(C)(C)c1ccccc1,inactive,inactive,inactive,inactive,inactive,inactive,inactive,inactive,inactive,inactive,–,–,–,–,–,–,–,–,–
Oc1ccc(O)cc1,inactive,inactive,inactive,inactive,inactive,inactive,inactive,–,–,–,46.3 µM (active),–,–,–,–,67.8 µM (active),–,–,91.9 µM (active)
OCC(CO)n1cnc(-c2ccc(F)cc2)c1-c1ccnc(Oc2ccccc2)n1,inactive,inactive,inactive,inactive,inactive,inactive,inactive,inactive,inactive,inactive,–,–,–,–,–,–,–,–,–
CCCC[C@H]1CN(CC2CCOCC2)C(=O)OC12CCN(C1(C)CCN(C(=O)c3c(C)ncnc3C)CC1)CC2,inactive,inactive,inactive,inactive,inactive,inactive,inactive,inactive,inactive,inactive,–,–,–,–,–,–,–,–,–
Cc1c(C)c2c(c(C)c1O)CCC(C)(COc1ccc(CC3SC(=O)NC3=O)cc1)O2 (stereo not given),–,–,–,inactive,inactive,–,inactive,–,–,inactive,61.8 µM (active),89.5 µM (active),135 µM (active),54.3 µM (active),–,–,–,78.4 µM (active),65.2 µM (active)
CCc1cc(C2=C(C(=O)O)N(c3ccccc3C(F)(F)F)S(=O)(=O)c3ccccc32)cc2c1OCO2,inactive,inactive,inactive,inactive,inactive,inactive,inactive,inactive,inactive,inactive,–,–,–,–,–,–,–,–,–
O=C(O)CN(CC(=O)O)CC(=O)O,inactive,inactive,inactive,inactive,inactive,inactive,inactive,inactive,inactive,inactive,–,–,–,–,–,–,–,–,–
CC(=O)S[C@H](C(=O)N[C@H]1Cc2ccccc2[C@H]2CCC[C@@H](C(=O)O)N2C1=O)C(C)C,inactive,inactive,inactive,inactive,inactive,inactive,inactive,inactive,inactive,inactive,–,–,–,–,–,–,–,–,–
